From the supplement of paper PMC10121225 come the findings set out here.

Structures are written as SMILES. Counter-ions that a name gives are not always drawn.
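Further: immunostained co-cultures imaged by high-content microscopy, Z-score per plate against mean and SD of 0.1% DMSO wells, compounds added on differentiation day 18, analysed day 21.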

This assay relates to hN + hpA co-culture (H1 iNGN2 human neurons + human primary astrocytes). Description: presynaptic density (SYNAPSIN1 puncta per MAP2 neurite area), Z-score vs DMSO controls; higher = more presynaptic puncta (synapse-promoting). To be noted: 3 µM; 72 h.
As to `COc1cc2nc(N3CCN(C(=O)C4COc5ccccc5O4)CC3)nc(N)c2cc1OC` (stereo unspecified) [Doxazosin mesylate], the “presynaptic density (Z-score)” value was determined as 0.0192. `Cc1cccc(-c2nn3c(c2-c2ccnc4ccc(C(N)=O)cc24)CCC3)n1`: the “presynaptic density (Z-score)” value turned out to be 0.336. As to `COc1cc(-c2ncn(/C=C\C(=O)OC(C)C)n2)cc(C(F)(F)F)c1`, the “presynaptic density (Z-score)” value was -0.959.

For the compound `C[C@H](NCc1ccc(OCc2cccc(F)c2)cc1)C(N)=O` [Safinamide Mesylate], the “presynaptic density (Z-score)” value is -0.055. For `C=CC(=O)Nc1cccc(Oc2nc(Nc3ccc(N4CCN(C)CC4)cc3OC)ncc2Cl)c1`, the “presynaptic density (Z-score)” value is -0.275.

With `Cc1ccc2nc(NC(=O)CSc3nc4c(c(=O)n3-c3ccccc3)SCC4)sc2c1`, the “presynaptic density (Z-score)” value was -0.234. Turning to `NCc1c[nH]c(=S)n1C1CCc2c(F)cc(F)cc2C1` [(R)-Nepicastat HCl], the “presynaptic density (Z-score)” value turned out to be 0.738.

As to `CC(NC(=O)Cc1cc(F)cc(F)c1)C(=O)NC1C(=O)N(C)c2ccccc2-c2ccccc21` (stereo unspecified), the “presynaptic density (Z-score)” value is -0.744. Consider `COc1cc2c(cc1OC)CN(CCc1ccc(NC(=O)c3cc(OC)c(OC)cc3NC(=O)c3cnc4ccccc4c3)cc1)CC2` [Tariquidar], for which the “presynaptic density (Z-score)” value was -0.47. Turning to `CC(C)OC(=O)OCOP(=O)(CO[C@H](C)Cn1cnc2c(N)ncnc21)OCOC(=O)OC(C)C` [Tenofovir Disoproxil Fumarate], the “presynaptic density (Z-score)” value was 0.611. `CC(C)c1ccc(NC(=O)Cn2cnc3c2c(=O)n(C)c(=O)n3C)cc1`: the “presynaptic density (Z-score)” value was -0.215. With `O=[N+]([O-])c1ccc2c(c1)S(=O)(=O)C=C2` [6-Nitrobenzo[b]thiophene 1,1-dioxide] the figure was 0.915; with `C[S+]([O-])c1ccc(-c2nc(-c3ccc(F)cc3)c(-c3ccncc3)[nH]2)cc1` (stereo unspecified), -1.11; with `OCCOc1ccc(/C(=C(/CCCl)c2ccccc2)c2ccccc2)cc1` [Ospemifene], -0.588. With `CCc1cncnc1N1CCN(Cc2nc3ccc(C(F)(F)F)cc3[nH]2)CC1` the figure was -0.739. With `NC1(Cc2ccc(Cl)cc2)CCN(c2ncnc3[nH]ccc23)CC1` the figure was -0.622; with `Cc1cnc(NC(=O)Nc2cc(Br)c(C)cc2OC[C@@H]2CNCCO2)cn1`, -0.602. On to `CCc1nc(N)nc(N)c1-c1ccc(Cl)cc1`, for which the “presynaptic density (Z-score)” value was -0.391. With `COc1ccc(-n2nc(C(N)=O)c3c2C(=O)N(c2ccc(N4CCCCC4=O)cc2)CC3)cc1` [Apixaban] the figure was 0.0881; with `C=CCNC1=C2C[C@@H](C)C[C@H](OC)[C@H](O)[C@@H](C)/C=C(\C)[C@H](OC(N)=O)[C@@H](OC)/C=C\C=C(/C)C(=O)NC(=CC1=O)C2=O` [17-AAG (Tanespimycin)], 0.868. Take `COc1cc2c(N3CCN(C(=O)Nc4ccc(OC(C)C)cc4)CC3)ncnc2cc1OCCCN1CCCCC1`: the “presynaptic density (Z-score)” value is -0.158. With `O=C(C[S+]([O-])Cc1ccco1)NC/C=C\COc1cc(CN2CCCCC2)ccn1` (stereo unspecified) [Lafutidine] the figure was -0.624; with `O=C(c1ccc(F)cc1)N1CCCC(c2nc(-c3ccc(F)cc3)no2)C1` (stereo unspecified), -0.851.

For `Nc1nc(OCc2cc(Br)cs2)c2[nH]cnc2n1` [Lomeguatrib], the “presynaptic density (Z-score)” value was -0.621. For the compound `NCC(=O)Nc1ccc(-n2nc(C(F)(F)F)cc2-c2ccc3c(ccc4ccccc43)c2)cc1`, the “presynaptic density (Z-score)” value was -0.52. With `CN1CCN(c2nc(C3=C(c4c[nH]c5ccccc45)C(=O)NC3=O)c3ccccc3n2)CC1` [AEB071 (Sotrastaurin)] the figure was -0.719; with `COc1ccc2cc(-c3nc(-c4ccc([S+](C)[O-])cc4)[nH]c3-c3ccncc3)ccc2c1` (stereo unspecified) [Tie2 kinase inhibitor], -0.787; with `CCCS(=O)(=O)Nc1ccc(F)c(C(=O)c2c[nH]c3ncc(-c4ccc(Cl)cc4)cc23)c1F`, -0.231. Take `Cc1cnc(-c2cc(N3CCN(C(=O)CCS(C)(=O)=O)CC3)ncc2Cl)c(C)c1`: the “presynaptic density (Z-score)” value is -1.22. With `Cc1cc(OCCCS(C)(=O)=O)cc(C)c1-c1cccc(COc2ccc3c(c2)OC[C@H]3CC(=O)O)c1` the figure was -0.294. In the case of `O=C1NC(=O)/C(=C/c2ccc(-c3ccc(F)cc3O)o2)S1`, the “presynaptic density (Z-score)” value was found to be 0.652. The same measure for `NC1(c2ccc(-c3nc4ccn5c(=O)[nH]nc5c4cc3-c3ccccc3)cc2)CCC1`: -1.01; for `CCc1c(C(=O)NCCc2ccc(N3CCCCC3)cc2)[nH]c2ccc(Cl)cc12`: -0.684; for `NC(=O)c1ccc(I)c([N+](=O)[O-])c1`: -1.09. As to `CC(C)NC[C@@H](C(=O)N1CCN(c2ncnc3c2[C@H](C)C[C@H]3O)CC1)c1ccc(Cl)cc1`, the “presynaptic density (Z-score)” value is -0.322.

For the compound `N#CC(=C(N)Sc1ccccc1N)C(C#N)=C(N)Sc1ccccc1N` [1,4-Diamino-2,3-dicyano-1,4-bis[2-aminophenylthio]butadiene], the “presynaptic density (Z-score)” value was -0.048.
